# Laboratory results from PubChem BioAssay AID1159580 (chemical genetic matrix, 2015).
# The campaign covered roughly 5,500 compounds. About 2,000 (36%) were called active. Roughly 18% stayed inconclusive and do not appear here. This is one part of the list. A number with no mark means an inactive call. Cut-off read from the data, not from the text of the source: active = normalized growth mostly below about 0.91 (no sharp cut-off); inconclusive = no clear call, values can overlap the other calls; inactive = mostly above about 0.92.
# Assay: chemical genetic growth profiling, strain panel (AID 1159580);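 note: tested at 20 µM; growth read once vehicle control cultures reached saturation at 30 °C; 1 = growth at the plate median or of vehicle wells; lower values mean less growth of the strain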
# Conditions: S. cerevisiae deletion strains, growth OD
smiles,measurement,setting,value
COc1ccc(C(=O)c2ccccc2)c(O)c1O,normalized growth,"locus YAL013W, strain DEP1, hits give low values",0.929
same,normalized growth,"locus YAL021C, strain ccr4, hits give low values",0.981
same,normalized growth,"locus YAL026C, strain drs2, hits give low values",0.973
same,normalized growth,"locus YAL030W, strain snc1, hits give low values",0.974
same,normalized growth,"locus YBL061C, strain skt5, hits give low values",0.973
same,normalized growth,"locus YBR009C, strain hhf1, hits give low values",0.973
same,normalized growth,"locus YBR021W, strain FUR4, hits give low values",0.853
same,normalized growth,"locus YBR023C, strain chs3, hits give low values",0.969
same,normalized growth,"locus YBR171W, strain sec66, hits give low values",0.945
same,normalized growth,"locus YBR229C, strain ROT2, hits give low values",0.999
same,normalized growth,"locus YBR231C, strain swc5, hits give low values",0.962
same,normalized growth,"locus YBR279W, strain paf1, hits give low values",0.957
same,normalized growth,"locus YCL011C, strain gbp2, hits give low values",0.968
same,normalized growth,"locus YCL016C, strain dcc1, hits give low values",0.986
same,normalized growth,"locus YCL029C, strain bik1, hits give low values",0.956
same,normalized growth,"locus YCL061C, strain MRC1, hits give low values",0.968
same,normalized growth,"locus YCL069W, strain vba3, hits give low values",0.986
same,normalized growth,"locus YCR088W, strain abp1, hits give low values",0.981
same,normalized growth,"locus YDL005C, strain med2, hits give low values",0.971
same,normalized growth,"locus YDL035C, strain GPR1, hits give low values",0.974
same,normalized growth,"locus YDL040C, strain nat1, hits give low values",0.985
same,normalized growth,"locus YDL074C, strain BRE1, hits give low values",0.868
same,normalized growth,"locus YDL101C, strain DUN1, hits give low values",0.953
same,normalized growth,"locus YDL134C, strain PPH21, hits give low values",0.904
same,normalized growth,"locus YDL185W, strain tfp1, hits give low values",0.901 (active)
same,normalized growth,"locus YDL192W, strain arf1, hits give low values",0.892 (active)
same,normalized growth,"locus YDR001C, strain nth1, hits give low values",0.975
same,normalized growth,"locus YDR069C, strain doa4, hits give low values",0.939
same,normalized growth,"locus YDR101C, strain arx1, hits give low values",0.983
same,normalized growth,"locus YDR137W, strain rgp1, hits give low values",0.787 (active)
same,normalized growth,"locus YDR159W, strain sac3, hits give low values",0.975
same,normalized growth,"locus YDR162C, strain NBP2, hits give low values",0.947
same,normalized growth,"locus YDR195W, strain ref2",1.02
same,normalized growth,"locus YDR297W, strain sur2, hits give low values",0.966
same,normalized growth,"locus YDR318W, strain mcm21, hits give low values",0.933
same,normalized growth,"locus YDR334W, strain swr1, hits give low values",0.951
same,normalized growth,"locus YDR335W, strain msn5, hits give low values",0.97
same,normalized growth,"locus YDR388W, hits give low values",0.962
same,normalized growth,"locus YDR392W, strain spt3, hits give low values",0.851
same,normalized growth,"locus YDR502C, strain sam2, hits give low values",0.9 (active)
same,normalized growth,"locus YEL003W, strain gim4, hits give low values",0.96
same,normalized growth,"locus YEL037C, strain rad23, hits give low values",0.964
same,normalized growth,"locus YEL061C, strain CIN8 (second series), hits give low values",0.974
same,normalized growth,"locus YEL061C, strain CIN8, hits give low values",0.967
same,normalized growth,"locus YER015W, strain faa2, hits give low values",0.965
same,normalized growth,"locus YER016W, strain bim1, hits give low values",0.972
same,normalized growth,"locus YER110C, hits give low values",0.936
same,normalized growth,"locus YER111C, strain swi4, hits give low values",0.97
same,normalized growth,"locus YER155C, strain BEM2 (second series), hits give low values",0.81 (active)
same,normalized growth,"locus YER155C, strain BEM2, hits give low values",1.02
same,normalized growth,"locus YER167W, strain BCK2, hits give low values",0.997
same,normalized growth,"locus YFR010W, strain ubp6, hits give low values",0.937
same,normalized growth,"locus YGL078C, strain dbp3, hits give low values",0.909 (active)
same,normalized growth,"locus YGL086W, strain mad1, hits give low values",0.937
same,normalized growth,"locus YGL167C, strain pmr1, hits give low values",0.955
same,normalized growth,"locus YGL173C, strain kem1, hits give low values",0.948
same,normalized growth,"locus YGL227W, strain vid30, hits give low values",0.99
same,normalized growth,"locus YGL240W, strain doc1, hits give low values",0.92
same,normalized growth,"locus YGL248W, strain PDE1, hits give low values",0.92
same,normalized growth,"locus YGL253W, strain hxk2, hits give low values",0.979
same,normalized growth,"locus YGR078C, strain PAC10, hits give low values",0.891
same,normalized growth,"locus YGR135W, strain pre9, hits give low values",0.846 (active)
same,normalized growth,"locus YGR252W, strain gcn5, hits give low values",0.698 (active)
same,normalized growth,"locus YHR013C, strain ard1, hits give low values",0.941
same,normalized growth,"locus YHR027C, strain rpn1, hits give low values",0.959
same,normalized growth,"locus YHR030C, strain SLT2, hits give low values",0.979
same,normalized growth,"locus YHR079C, strain IRE1 (second series), hits give low values",0.932
same,normalized growth,"locus YHR094C, strain hxt1, hits give low values",0.955
same,normalized growth,"locus YHR129C, strain ARP1, hits give low values",0.927
same,normalized growth,"locus YHR142W, strain chs7, hits give low values",0.939
same,normalized growth,"locus YHR200W, strain rpn10, hits give low values",0.937
same,normalized growth,"locus YIL066C, strain RNR3, hits give low values",0.976
same,normalized growth,"locus YIL073C, strain SPO22, hits give low values",0.897
same,normalized growth,"locus YIL125W, strain kgd1, hits give low values",0.969
same,normalized growth,"locus YIR030C, strain dcg1, hits give low values",0.958
same,normalized growth,"locus YJL092W, strain hpr5, hits give low values",0.967
same,normalized growth,"locus YJL095W, strain BCK1 (second series), hits give low values",0.971
same,normalized growth,"locus YJL095W, strain BCK1, hits give low values",0.724 (active)
same,normalized growth,"locus YJL115W, strain asf1, hits give low values",0.945
same,normalized growth,"locus YJL129C, strain trk1, hits give low values",0.966
same,normalized growth,"locus YJL134W, strain LCB3, hits give low values",0.991
same,normalized growth,"locus YJL154C, strain vps35, hits give low values",0.972
same,normalized growth,"locus YJL164C, strain tpk1, hits give low values",0.96
same,normalized growth,"locus YJL166W, strain qcr8, hits give low values",0.973
same,normalized growth,"locus YJL168C, strain set2, hits give low values",0.96
same,normalized growth,"locus YJL187C, strain SWE1 (second series), hits give low values",0.885
same,normalized growth,"locus YJL187C, strain SWE1, hits give low values",0.971
same,normalized growth,"locus YJR043C, strain POL32, hits give low values",0.942
same,normalized growth,"locus YKL009W, strain mrt4, hits give low values",0.933
same,normalized growth,"locus YKL068W, hits give low values",0.957
same,normalized growth,"locus YKL085W, strain MDH1 (second series), hits give low values",0.963
same,normalized growth,"locus YKL085W, strain MDH1, hits give low values",0.963
same,normalized growth,"locus YKL160W, strain elf1, hits give low values",0.971
same,normalized growth,"locus YKR001C, strain vps1, hits give low values",0.781 (active)
same,normalized growth,"locus YKR026C, strain gcn3, hits give low values",0.964
same,normalized growth,"locus YKR091W, strain srl3, hits give low values",0.978
same,normalized growth,"locus YLL001W, strain dnm1, hits give low values",0.974
same,normalized growth,"locus YLL026W, hits give low values",0.988
same,normalized growth,"locus YLL041C, strain sdh2, hits give low values",0.957
same,normalized growth,"locus YLR027C, strain aat2, hits give low values",0.975
same,normalized growth,"locus YLR039C, strain RIC1, hits give low values",0.788
same,normalized growth,"locus YLR058C, strain SHM2, hits give low values",0.933
same,normalized growth,"locus YLR102C, strain apc9, hits give low values",0.974
same,normalized growth,"locus YLR221C, strain rsa3, hits give low values",0.98
same,normalized growth,"locus YLR258W, strain gsy2, hits give low values",0.97
same,normalized growth,"locus YLR262C, strain YPT6 (second series), hits give low values",0.843 (active)
same,normalized growth,"locus YLR262C, strain YPT6, hits give low values",0.824
same,normalized growth,"locus YLR268W, strain sec22, hits give low values",0.907
same,normalized growth,"locus YLR320W, strain mms22, hits give low values",0.936
same,normalized growth,"locus YLR330W, strain CHS5, hits give low values",0.947
same,normalized growth,"locus YLR342W, strain FKS1 (second series), hits give low values",0.851
same,normalized growth,"locus YLR342W, strain FKS1, hits give low values",0.977
same,normalized growth,"locus YLR357W, strain rsc2, hits give low values",0.885
same,normalized growth,"locus YLR370C, strain arc18, hits give low values",0.975
same,normalized growth,"locus YLR371W, strain rom2, hits give low values",0.948
same,normalized growth,"locus YLR384C, strain iki3, hits give low values",0.968
same,normalized growth,"locus YLR418C, strain cdc73, hits give low values",0.825 (active)
same,normalized growth,"locus YML016C, strain PPZ1, hits give low values",0.979
same,normalized growth,"locus YML032C, strain rad52, hits give low values",0.926
same,normalized growth,"locus YML120C, strain ndi1, hits give low values",0.967
same,normalized growth,"locus YML124C, strain tub3, hits give low values",0.957
same,normalized growth,"locus YMR058W, strain fet3, hits give low values",0.897 (active)
same,normalized growth,"locus YMR078C, strain ctf18, hits give low values",0.931
same,normalized growth,"locus YMR125W, strain sto1, hits give low values",0.97
same,normalized growth,"locus YMR129W, hits give low values",0.973
same,normalized growth,"locus YMR205C, strain PFK2, hits give low values",0.991
same,normalized growth,"locus YMR223W, strain ubp8, hits give low values",0.909
same,normalized growth,"locus YMR231W, strain pep5, hits give low values",0.973
same,normalized growth,"locus YMR307W, strain GAS1, hits give low values",0.983
same,normalized growth,"locus YNL067W, strain RPL9B, hits give low values",0.918
same,normalized growth,"locus YNL071W, strain lat1, hits give low values",0.971
same,normalized growth,"locus YNL153C, strain GIM3, hits give low values",0.906
same,normalized growth,"locus YNL209W, strain ssb2, hits give low values",0.965
same,normalized growth,"locus YNL233W, strain BNI4, hits give low values",0.895
same,normalized growth,"locus YNL248C, strain rpa49, hits give low values",0.984
same,normalized growth,"locus YNL250W, strain rad50, hits give low values",0.9
same,normalized growth,"locus YNL271C, strain bni1, hits give low values",0.908 (active)
same,normalized growth,"locus YNL298W, strain CLA4, hits give low values",0.965
same,normalized growth,"locus YNL307C, strain MCK1, hits give low values",0.906 (active)
same,normalized growth,"locus YNL322C, strain KRE1 (second series), hits give low values",0.978
same,normalized growth,"locus YNR049C, strain mso1, hits give low values",0.983
same,normalized growth,"locus YNR052C, strain pop2, hits give low values",0.896 (active)
same,normalized growth,"locus YOL006C, strain TOP1, hits give low values",0.69
same,normalized growth,"locus YOL012C, strain htz1",0.47
same,normalized growth,"locus YOL147C, strain pex11, hits give low values",0.963
same,normalized growth,"locus YOR001W, strain rrp6, hits give low values",0.955
same,normalized growth,"locus YOR061W, strain CKA2, hits give low values",0.989
same,normalized growth,"locus YOR069W, strain VPS5, hits give low values",0.948
same,normalized growth,"locus YOR070C, strain gyp1, hits give low values",0.975
same,normalized growth,"locus YOR080W, strain dia2, hits give low values",0.989
same,normalized growth,"locus YOR083W, strain WHI5, hits give low values",0.953
same,normalized growth,"locus YOR106W, strain vam3, hits give low values",0.932
same,normalized growth,"locus YOR136W, strain idh2, hits give low values",0.952
same,normalized growth,"locus YOR144C, strain elg1, hits give low values",0.971
same,normalized growth,"locus YOR184W, strain ser1, hits give low values",0.996
same,normalized growth,"locus YOR265W, strain rbl2, hits give low values",0.973
same,normalized growth,"locus YOR270C, strain vph1, hits give low values",0.854
same,normalized growth,"locus YOR290C, strain snf2, hits give low values",0.929
same,normalized growth,"locus YOR316C, strain cot1, hits give low values",0.948
same,normalized growth,"locus YPL051W, strain arl3, hits give low values",0.936
same,normalized growth,"locus YPL078C, strain atp4, hits give low values",0.975
same,normalized growth,"locus YPL106C, strain sse1, hits give low values",0.901
same,normalized growth,"locus YPL240C, strain hsp82, hits give low values",0.954
same,normalized growth,"locus YPL241C, strain CIN2, hits give low values",0.977
same,normalized growth,"locus YPR119W, strain clb2, hits give low values",0.947
same,normalized growth,"locus YPR141C, strain kar3, hits give low values",0.923
same,normalized growth,"locus YPR163C, strain tif3, hits give low values",0.813 (active)
same,normalized growth,"locus YPR167C, strain met16, hits give low values",0.919 (active)
same,normalized growth,"strain wtn01, hits give low values",0.971
